PBM binding z-score data for seven sequences are collected here from the supplement of paper PMC6555819.

Common to all, as to experiment: PBM binding z-score (relative to random genomic background probes); higher = stronger binding; sequences stand for … in GC…GCGATTGACAGCGTAGAATGAAGG
The subject of experiment [1] is FXR:RXRa (NR concentration 270 nM, RXRa partner concentration 90 nM). The method in brief: (§1)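 For binding z-scores, the reference was random background probes on custom Agilent 4×180K protein-binding microarrays. These arrays were incubated 1 h with ligand-free nuclear receptor dimers in PBS pH 7.4, 2% milk, 0.02% Triton X-100, 1 mM DTT, 0.2 mg/mL BSA and 0.4 mg/ml salmon testes DNA. Fluorescence was scanned after antibody detection of each partner (one per run) and regression-normalized.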

Experiment [2] has as its system LXRa:RXRa (NR concentration 270 nM, RXRa partner concentration 90 nM). The method, boiled down:
as §1

In experiment [3] the test system is LXRa homodimer (NR concentration 270 nM). The method in brief:
as §1

In experiment [4] the test system is LXRb:RXRa (NR concentration 270 nM, RXRa partner concentration 90 nM). The method, boiled down: as §1
In experiment [5] the test system is LXRb homodimer (NR concentration 270 nM). The method, boiled down: as §1
The test system of experiment [6] is PPARa:RXRa (NR concentration 270 nM, RXRa partner concentration 90 nM). The method in brief:
as §1

Experiment [7] relates to PPARg:RXRa (NR concentration 180 nM, RXRa partner concentration 90 nM). The method in brief:
as §1

In experiment [8] the test system is PPARg:RXRa 270nM:90nM, anti-RXR (NR concentration 270 nM, RXRa partner concentration 90 nM). The method, boiled down:
as §1

In experiment [9] the test system is PPARg:RXRa 30nM:10nM, anti-RXR (NR concentration 30 nM, RXRa partner concentration 10 nM). The method, boiled down: as §1
Experiment [10] concerns PPARg:RXRa 90nM:30nM, anti-RXR (NR concentration 90 nM, RXRa partner concentration 30 nM). The method, boiled down:
as §1

For experiment [11], the system named is PPARg:RXRa DBDmut IVT, anti-RXR (DBD mutation: RXRa K156A/R161A, NR concentration 270 nM, RXRa partner concentration 90 nM). The method, boiled down:
as §1

The subject of experiment [12] is PPARg:RXRa IVT, anti-PPARg (NR concentration 270 nM, RXRa partner concentration 90 nM). The method, boiled down: as §1
For experiment [13], the system named is PPARg DBDmut:RXRa IVT, anti-PPARg (DBD mutation: PPARg1 K132A/R137A, NR concentration 270 nM, RXRa partner concentration 90 nM). The method in brief:
as §1

Experiment [14] has as its system PPARg DBDmut IVT, anti-PPARg (DBD mutation: PPARg1 K132A/R137A, NR concentration 270 nM). The method, boiled down: as §1
Experiment [15] concerns PPARg homodimer (NR concentration 180 nM). The method in brief: as §1
For experiment [16], the system named is PXR:RXRa (NR concentration 270 nM, RXRa partner concentration 90 nM). The method, boiled down: as §1
The test system of experiment [17] is PXR homodimer (NR concentration 270 nM). The method, boiled down: as §1
The subject of experiment [18] is RARa:RXR (NR concentration 270 nM, RXRa partner concentration 90 nM). The method, boiled down:
as §1

For experiment [19], the system named is RARa homodimer (NR concentration 270 nM). The method, boiled down:
as §1

For experiment [20], the system named is RARb:RXRa (NR concentration 270 nM, RXRa partner concentration 90 nM). The method, boiled down: as §1

For CCTATTGGGCCAAAGGTCATTGATTCCAATGCTC, the PBM binding z-score is 4.7 in [1]; 5.15 in experiment [2]; 4.17 in experiment [3]; 4.72 in experiment [4]; 1.02 in experiment [5]; 5.83 in experiment [6]. For the same sequence, the PBM binding z-score was 11.8 in experiment [7]; 9.98 in experiment [8]; 10.5 in experiment [9]; 12.1 in experiment [10]; 4.3 in experiment [11]; 6.28 in [12]. Further, the PBM binding z-score in experiment [13] is -0.0108; in [14], 0.0368; in [15], 4.43; in [16] it was 5.28; in experiment [17] it was 2.34; in experiment [18] it was 6.32. Moreover, the PBM binding z-score in experiment [19] worked out at 1.8; in experiment [20], 4.42.

Turning to CCTTACGGTTCAAGGTTATAGCACGGGTGGTACG, the PBM binding z-score in experiment [1] came to 2.11; in experiment [2] it was 1.96; in [3], 0.742; in experiment [4], 1.66; in [5], 0.441; in experiment [6], 2.53. For the same sequence, the PBM binding z-score in experiment [7] was 0.899; in experiment [8] it was 1.18; in experiment [9] it was 0.229; in [10] it was 0.767; in [11] it was -0.682; in [12], 0.211. Besides, the PBM binding z-score was 0.502 in experiment [13]; -0.14 in experiment [14]; 1.49 in experiment [15]; 2.28 in experiment [16]; 1.34 in [17]; 2.24 in experiment [18]. Besides, the PBM binding z-score came out at 1.14 in experiment [19] and 1.73 in experiment [20].

Consider TCATATAGGTAAATGCTAGTTGAAAGTCCGATCT, for which the PBM binding z-score was 0.79 in experiment [1]; 0.719 in experiment [2]; 0.081 in experiment [3]; 0.689 in [4]; -0.0232 in experiment [5]; 1.09 in experiment [6]. The PBM binding z-score came to 0.625 in experiment [7]; 1.79 in experiment [8]; 3.76 in [9]; 2.81 in experiment [10]; 4.01 in experiment [11]; 2.25 in [12]. Further, the PBM binding z-score in experiment [13] is 1.08; in [14], 1.1; in experiment [15], 0.913; in experiment [16] it was 0.488; in experiment [17], 0.757; in experiment [18], 0.405. Further, the figures for the PBM binding z-score in experiment [19] and in experiment [20] were 1.01 and 0.37, respectively.

Take ATATGTAGGTTAAGGCTCATTCAGGTTGGTTCGC: the PBM binding z-score in experiment [1] was 0.549; in experiment [2], 0.861; in [3], 0.334; in [4], 0.683; in experiment [5] it was 0.0062; in experiment [6], 3.43. The PBM binding z-score came out at 5.54 in experiment [7]; 5.46 in [8]; 2.91 in experiment [9]; 5.15 in [10]; 7.51 in [11]; 7.12 in [12]. In addition, the PBM binding z-score worked out at 5.15 in experiment [13]; 3.53 in experiment [14]; 2.08 in [15]; 0.38 in experiment [16]; 0.413 in [17]; 0.411 in experiment [18]. For the same sequence, the PBM binding z-score was 0.882 in [19] and 1.02 in experiment [20].

On to CATACGGGGTCAGCTAGGCCAGAGTAGGGACGGC, for which the PBM binding z-score in experiment [1] is 7.18; in experiment [2], 5.6; in [3], 0.0211; in [4], 4.81; in [5], 1.12; in [6], 6.17. For the same sequence, the PBM binding z-score came to 7.29 in experiment [7]; 6.63 in [8]; 3.71 in [9]; 5.39 in [10]; 2.55 in [11]; 4.45 in experiment [12]. For the same sequence, the PBM binding z-score worked out at 1.49 in experiment [13]; 1.86 in [14]; 2.4 in [15]; 4.79 in experiment [16]; 0.529 in experiment [17]; 5.51 in experiment [18]. In addition, the results for the PBM binding z-score in experiment [19] and in [20] were 0.858 and 4.84, respectively.

With CCTACTGGGCCACGAAAAGTCATTGATTCAGTGA, the PBM binding z-score in experiment [1] was -0.198; in experiment [2], -0.0823; in [3], -0.286; in experiment [4], -0.375; in [5] it was -0.772; in [6] it was 0.98. Also, the PBM binding z-score in experiment [7] is 1.63; in experiment [8], 1.67; in [9] it was 0.153; in experiment [10] it was 0.689; in experiment [11], 5.95; in [12] it was 5.51. The PBM binding z-score was -0.0211 in [13]; -0.417 in [14]; 0.0392 in experiment [15]; -0.419 in [16]; -0.579 in experiment [17]; -0.211 in experiment [18]. Moreover, the PBM binding z-score was -0.346 in experiment [19] and 0.629 in experiment [20].

For CAAACTAGCTCAAAGGTCAAAGTCGAGCCAACCA, the PBM binding z-score is 5.95 in [1]; 5.85 in [2]; 4.59 in [3]; 5.66 in experiment [4]; 2.54 in experiment [5]; 6.14 in [6]. For the same sequence, the PBM binding z-score in experiment [7] worked out at 9.32; in [8] it was 8.51; in experiment [9], 8.32; in experiment [10] it was 9.43; in experiment [11], 1.24; in experiment [12], 4.54. Further, the PBM binding z-score in experiment [13] was 0.599; in experiment [14] it was 0.63; in experiment [15], 4.6; in experiment [16], 5.37; in experiment [17], 1.71; in [18] it was 6.39. Further, the PBM binding z-score in experiment [19] was 2.49; in experiment [20], 4.76.
